Shown are actives, neighbours in structure and some others; about 2.4% of the full set was active somewhere.
WRN inhibitor = WRN helicase (human) inhibition. WRN helicase unwinding, fluorescent forked duplex, kinetic. Potency, µM (series often up to 114 µM), hits mostly inhibitors. hit rate 0.46% among 360,000. AID 651768; also: nearly all actives have a fitted effect of over 55% in size
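WRN at 20 nM final was preincubated with compound for 15 min at room temperature; reaction started with 100 nM forked duplex oligonucleotide carrying fluorophore and quencher plus 2 mM ATP (final). Unwinding followed kinetically by red fluorescence (ex 525/em 598 nm).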
FEN1 inh = human FEN1 inhibition | P39748 | Recombinant FEN1 flap cleavage, fluorescence, 15 min | Potency, µM (series often up to 114 µM), actives largely listed as inhibitors | hit rate 0.35% among 390,000 | AID 588795; also: nearly all actives have a fitted effect of over 65% in size
Target sequence (P39748 whole entry, looked up): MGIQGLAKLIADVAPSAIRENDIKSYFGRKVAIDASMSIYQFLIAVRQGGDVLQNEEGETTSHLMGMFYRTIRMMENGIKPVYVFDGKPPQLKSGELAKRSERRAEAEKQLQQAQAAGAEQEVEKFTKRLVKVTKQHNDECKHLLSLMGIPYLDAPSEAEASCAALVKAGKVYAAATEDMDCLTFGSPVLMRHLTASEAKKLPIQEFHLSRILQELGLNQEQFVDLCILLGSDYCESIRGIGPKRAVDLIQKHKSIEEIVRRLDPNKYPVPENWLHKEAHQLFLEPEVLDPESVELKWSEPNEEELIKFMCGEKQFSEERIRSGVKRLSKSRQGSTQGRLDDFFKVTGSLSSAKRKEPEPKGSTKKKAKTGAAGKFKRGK
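Quantitative HTS format: each compound was titrated, incubated with 10 nM nuclease for 15 min at room temperature, then challenged with flap substrate at 50 nM final. Signal change over 15 min gave concentration–effect curves.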
Pol iota inh = blocks human DNA polymerase iota activity; Pol iota fluorescent replication assay, 10 min; Potency, µM (series often up to 115 µM), usual class: inhibitors; hit rate 1% among 390,000; Q9UNA4
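Fluorescent replication assay read twice, at 0 min and 10 min after adding 50 nM (final) substrate. Enzyme (10 nM) and compounds were first incubated 15 min at room temperature; enzyme-free buffer wells were negative controls.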
Pol kappa inh-1 = DNA polymerase kappa (human) inhibition; purified Pol kappa, fluorescent DNA synthesis assay, 10 min; Potency, µM (highest dose often 107 µM), usual class: inhibitors; hit rate 0.53% among 400,000
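10 nM Pol kappa preincubated 15 min at room temperature with compounds, then reaction started with substrate at 50 nM final. Fluorescence read kinetically at 0 and 10 min; buffer-only wells served as negative control.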
POLB inh = inhibitors of human DNA polymerase beta. Potency, µM (top dose mostly 114 µM), usual class: inhibitors. AID 485314. Pol beta primer extension/strand displacement, fluorescence kinetic. hit rate 1.3% among 340,000
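Enzyme-only controls used 10 nM Pol beta; buffer lacking enzyme served as negative control. Compound preincubated 15 min, then 50 nM substrate added; 0 and 10 min reads at room temperature.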
Pol eta inh-1 = DNA polymerase eta (human) inhibition | recombinant Pol eta, fluorescent DNA replication assay | Potency, µM (series often up to 114 µM), usual class: inhibitors | hit rate 1.2% among 390,000
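Pol eta (10 nM) was preincubated with compounds for 15 min at room temperature, after which fluorescent replication substrate (50 nM final) was added to start the reaction. Fluorescence was read kinetically at 0 and 10 min.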
GALK confirm = confirmation of human galactokinase (GALK) inhibitors | shares compounds with Pol eta inh-1 | purified GALK, Kinase-Glo ATP depletion luminescence | Potency, µM (titrated, usually from 115 µM), most hits filed as inhibitors | hit rate 70% among 150
Redox cycling = generates H2O2 by redox cycling, flagging GALK artifacts | Potency, µM (series often up to 115 µM), most hits filed as inhibitors | Phenol red-HRP H2O2 redox cycling, absorbance 600 nm | hit rate 40% among 150 | shares compounds with Pol eta inh-1
HEK293 tox = counter-screen for GALK inhibitors: HEK293 cell cytotoxicity; hit rate 10% among 170; HEK-293 viability, ATP luminescence (CellTiter-Glo), 24/48 h; AID 2547; Potency, µM (highest dose often 46.1 µM), most hits filed as inhibitors; shares compounds with Pol eta inh-1
Pol kappa inh-2 = Pol kappa (human) inhibition, cherry-pick confirmation; shares compounds with Pol eta inh-1; purified Pol-kappa, fluorescent strand-displacement substrate; hit rate 76% among 920; Potency, µM, hits mostly inhibitors; AID 720501
Pol eta inh-2 = Pol eta (human) inhibition, cherry-pick confirmation | shares compounds with Pol eta inh-1 | Pol eta primer extension, TAMRA/BHQ fluorescence, 10 min | Potency, µM, actives largely listed as inhibitors | hit rate 64% among 2,600
A number is an active result; - = inactive; ? = inconclusive; . = not tested or not shown; [ ] = another dose, or the depositor's remark. Calls follow the shape of the dose curve; as a rule, active = well fitted curve in the direction sought with a large enough effect; inconclusive = small, poorly fitted or top-dose-only effect, or another doubt; inactive = no such curve, though single readings can be large; an effect the other way counts as inactive or inconclusive.

SMILES	WRN inhibitor	FEN1 inh	Pol iota inh	Pol kappa inh-1	POLB inh	Pol eta inh-1	Pol eta inh-2	others
Cc1cc(C)cc(-n2nnc(-c3nsc(NC(=O)c4ccccc4Cl)n3)c2C)c1	.	-	?	-	7.9µM	?	.	Pol kappa inh-2=?
COC(=O)c1cc(C(=O)OC)cc(-n2c(C)cc(C(=O)COC(=O)CNS(=O)(=O)c3ccc(C)cc3)c2C)c1	-	-	?	-	-	22.4µM	?
CCc1sc(/C=C(/C#N)C(N)=S)cc1[N+](=O)[O-]	?	-	?	-	?	20µM	43
O=C(COC(=O)c1ccccc1Nc1cccc(C(F)(F)F)c1)NCc1ccco1	-	-	?	?	39.8µM	20µM	67.5
O=C(O)C1CC=CCC1C(=O)N1CCc2ccccc21 (centres undefined)	-	-	-	?	20µM	?	?
CC1=N/C(=C/c2ccco2)C(=O)O1	-[11.6 µM]	-	?	50.1µM	10µM	10µM	30.1
C[C@](N)(Cc1ccc(O)cc1)C(=O)O	.	-	?	-	-	-	.
Cc1ccccc1-c1n[nH]c(=S)n1/N=C/C=C/c1ccco1	?	15.8µM	7.94µM	17.8µM	-	22.4µM	75.7
CCCc1nnc(NC(=O)CCC(=O)N2CCN(c3nc(C)cc(C)n3)CC2)s1	-	-	-	-	-	-	.
O=C(Nc1nnc(S(=O)(=O)N2CCCc3ccccc32)s1)c1ccc(Cl)cc1	.	-	-	-	-	?	.	Pol kappa inh-2=?
CC(C)C(CCNC(=O)CC(Cc1ccccc1)c1ccco1)c1ccco1 (centres undefined)	-[11.6 µM]	-	?	?	32µM	79µM	85	Pol kappa inh-2=53
COc1cc(NS(=O)(=O)c2ccc(N/C=C(\C#N)c3nc4cc(Cl)ccc4o3)cc2)nc(OC)n1	?	-	-	-	-	35.5µM	?
Cn1cc(S(=O)(=O)N2CCCC2)cc1C(=O)O	-	-	?	-	.	22.4µM	.	Pol kappa inh-2=?
CCOC(=O)C1=C(O)/C(=C/c2ccc(-c3ccccc3C(=O)O)o2)SC1=Nc1ccc(OC)cc1	?	?	?	-	?	10µM	43
Cc1cc(C(=O)C(=O)Nc2nnc(C(C)C)s2)c(C)n1-c1ccccc1	.	-	-	-	-	40µM	?	Pol kappa inh-2=21
COc1ccc2cc3c(N)nn(C(=O)c4ccccc4[N+](=O)[O-])c3nc2c1	-	-	-	-	-	-	.
CCOc1ccccc1OCC(=O)NCc1ccco1	?	-	20µM	?	28.2µM	79.4µM	?
CCCCNc1cc(N2CCN(C3CCCCC3)CC2)c2noc3c2c1C(=O)c1ccccc1-3	.	-	-	-	-	-	.
COc1ccccc1NC(=O)Nc1cnccn1	-	-	-	-	-	-	.
O=C1Nc2c(Cl)cc(Cl)cc2C1=O	-[11.6 µM]	-	?	?	.	?	?
O=c1cc(-c2ccc(O)c(O)c2)oc2ccc3ccccc3c12	-	?	?	-	.	?	.
O=C(Nc1cccnc1)c1cnc2ccccc2n1	-	-	-	-	-	-	.
CCOC(=O)C1(Cc2cccc(F)c2)CCN(C(=O)COC)CC1	-	-	-	-	-	-	.	GALK confirm=-;Redox cycling=-;HEK293 tox=-
Cc1ccc(Cl)cc1NC(=O)CCn1cnc2ccccc2c1=O	.	-	?	-	?	44.7µM	75.7
CN(C)S(=O)(=O)c1cccc(NC(=O)COC(=O)/C=C/c2ccco2)c1	-	-	-	-	31.6µM	?	?
SMILES	WRN inhibitor	FEN1 inh	Pol iota inh	Pol kappa inh-1	POLB inh	Pol eta inh-1	Pol eta inh-2	others
CCN(Cc1ccccc1)S(=O)(=O)c1ccc2[nH]c3c(c2c1)CCCCC3	.	-	-	-	-	-	.
Cc1ccc(C(c2ccc(C)o2)c2cccc([N+](=O)[O-])c2O)o1	?	-	?	?	?	18µM	85
Cc1cccc(-n2c(C)cc(C(=O)C(=O)Nc3nncs3)c2C)c1	.	-	-	-	-	50µM	?	Pol kappa inh-2=?
CC(Nc1nc(-c2ccc(F)cc2)cs1)c1nc2cc(Cl)c(Cl)cc2n1CCCO (centres undefined)	-	-	?	-	.	-	.
CC(C)C(=O)N/N=C/c1ccc(OCc2ccccc2)cc1	-	-	-	-	-	-	.
Cc1ccn2c(=O)nc(SCC(=O)NC3CCCCC3)nc2c1	-	-	-	-	.	-	.
COc1cc(/C=C2/SC(=S)N(C)C2=O)ccc1OC(=O)c1ccco1	-	-	-	-	-	-	.
CCOC(=O)CCCCCC(=O)Nc1ccc2c(c1)C(=O)N([C@H](C)CO)C[C@H](C)[C@@H](CN(C)C(=O)Nc1ccc(OC)cc1)O2	-	-	-	-	.	-	.
O=C(CCCCn1c(=O)c2ccccc2n(Cc2ccc(Cl)cc2)c1=O)NCc1ccccc1Cl	.	-	-	-	-	-	.
Cc1cc(C(=O)N/N=C/c2cc(Br)c(Br)o2)n[nH]1	?	-	14µM	79µM	45µM	18µM	60	Pol kappa inh-2=47
Cc1ccn2c(=O)nc(SCC(=O)NC3CCCC3)nc2c1	-[11.6 µM]	-	?	-	.	22µM	76
Cc1ccc(N2C(=O)C3C(C2=O)N2CCCN2C3c2ccccc2)cc1C (centres undefined)	-	-	-	-	-	-	.
Cc1cc(C(F)(F)F)nc(SCc2ccc(C(=O)O)o2)n1	-[11.6 µM]	-	22µM	-	40µM	8.9µM	?
CC(C)(O)C#Cc1ccc(C(=O)N2CCN(c3ccccc3)CC2)cc1	-	-	-	-	-	-	.
CCCCN1C(=O)C(NC(C)=O)c2cc(Br)ccc21 (centres undefined)	-	-	-	-	-	-	.
Cc1cc(C)nc(NS(=O)(=O)c2ccc(-n3cccc3)cc2)n1	?	-	?	79µM	32µM	10µM	54
Cc1ccccc1CS(=O)(=O)CCC(=O)O	-	-	-	-	-	-	.

Screens deposited in PubChem BioAssay by National Center for Advancing Translational Sciences (NCATS).
